Source: PubChem BioAssay (The Scripps Research Institute Molecular Screening Center)
GBA activity up: GBA activity enhancers in patient fibroblasts, primary screen, cell-based; AID 784, 2007; 30,000 tested, 0.44% active; Lysosomal acid glucosylceramidase (Homo sapiens), P04062; L444P Gaucher fibroblasts, 4-MU-glucoside fluorescence, 3 days; activation, % at 10 µM; in the data active = activation above about 65%
A number is an active result; 0 = inactive. Many of the other results were omitted from the sample, so hits are more common in it than they were.

SMILES	GBA activity up
Cc1ccc(C)c(N(C)S(=O)(=O)c2cccc3nsnc23)c1	77.2
C=CCNC(=O)CCCCC(=O)NCC=C	0
COCCCn1c(SCC(=O)N2CCCCC2C)nnc1-c1ccco1 (stereo not drawn)	0
C=CCN1CCN(C(c2ccccc2)c2nnnn2CCC(C)C)CC1 (stereo not drawn)	0
CCCC(CCC)C(=O)OC1C[C@H]2CC[C@@H](C1)[N+]2(C)C (stereo partly drawn)	0
CCC(C)n1cnc2c(c1=O)c1nc3ccccc3nc1n2-c1ccc2c(c1)OCCO2 (stereo not drawn)	0
Cc1cc(=O)[nH]c2cc(Cl)ccc12	0
Cc1ccc(S(=O)(=O)C2(C(=O)O)CCCC2)cc1C	0
O=C(Nc1ccc(-c2nc3ccccc3[nH]2)cc1)C1CCCO1 (stereo not drawn)	0
COC(=O)n1c(SC)nc2ccccc21	0
C=CCNC(=O)C1CC(=O)N(c2ccc(OCC(=O)Nc3ccc(OC)cc3)cc2)C1 (stereo not drawn)	0
Cc1ccc(-n2c(=O)c(C#N)cc3c(=O)n4ccccc4nc32)cc1	134.0
Cc1cc(N2CCC(C)CC2)nc2ccc(N3C(=O)CCC3=O)cc12	0
Cc1cc2c(C)cc(=O)oc2c2c1NCCC2	75.7
COCCNC(=O)c1cn(C)c(=O)c2cc(OC)c(OC)cc12	0
